# An excerpt weighted towards active compounds, which were near 9.1% of everything screened.
# Htt clearance = compounds clearing mutant huntingtin protein. HeLa Exon1htt(103Q)mCFP, aggregate imaging; zero = plate's median compound well. hit rate 0.42% among 47,000. AID 853. inhibition, % at 1.5 µM;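 active means inhibition of aggregate fluorescence above about 70%, also judged a hit by eye on the cell image, limit read from the data, passing the limit was not always enough; inconclusive means no rule stated for this call; inactive means not judged a hit on image review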;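 further: cells exposed to compound for three days before fixation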
# M1 agonist = M1 muscarinic receptor agonism; CHO-M1 cells, Fluo-4 calcium fluorescence, agonist mode; active compounds read high; B-score at 10 µM; hit rate 3% among 64,000; AID 626;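 active means fluorescence rise, raw or as B-score row- and column-corrected plate score, outside the 99.7% band of its plate's samples, either direction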
# M1 antagonist = M1 muscarinic receptor (rat) antagonism | P08482 | CHO-M1 cells, Fluo-4 calcium, ACh EC80 antagonist mode; active compounds read low | B-score at 10 µM | hit rate 3.4% among 64,000;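 active means calcium fluorescence response, raw or row-and-column corrected B-score, differing from the plate sample mean either way at a set confidence level, mostly lower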
# Target sequence (P08482 whole entry, looked up): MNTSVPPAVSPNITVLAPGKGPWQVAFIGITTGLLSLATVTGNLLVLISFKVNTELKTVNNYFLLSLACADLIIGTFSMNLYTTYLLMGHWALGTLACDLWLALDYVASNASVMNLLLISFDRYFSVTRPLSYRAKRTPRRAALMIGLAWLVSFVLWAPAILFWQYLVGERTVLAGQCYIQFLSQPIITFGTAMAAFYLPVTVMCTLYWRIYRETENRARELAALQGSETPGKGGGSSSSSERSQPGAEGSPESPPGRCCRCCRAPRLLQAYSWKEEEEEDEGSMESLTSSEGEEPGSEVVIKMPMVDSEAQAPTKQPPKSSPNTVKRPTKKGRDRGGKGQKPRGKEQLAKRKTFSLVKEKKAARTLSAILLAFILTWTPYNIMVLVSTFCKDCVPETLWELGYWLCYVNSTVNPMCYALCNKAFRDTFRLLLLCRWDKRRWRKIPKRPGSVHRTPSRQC
# D1 allo mod = allosterically modulates the human D1 dopamine receptor. AID 641. HEK293 D1, CRE-luciferase, dopamine EC30 potentiation; actives deviate in either direction. hit rate 5.9% among 58,000. B-score at 10 µM;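 active means luminescence count or its row- and column-corrected plate score outside the 99.7% band of the plate's sample wells, on either side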
# M1 ag confirm = confirmation of rat M1 muscarinic receptor agonists; shares compounds with M1 agonist; CHO-M1 cells, Fluo-4 calcium fluorescence, agonist mode; actives lie on both sides; fluorescence change (max-min) at 10 µM; hit rate 19% among 1,700;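 active means fluorescence change differs from the solvent-only DMSO control mean at a set confidence level in both duplicate runs; inconclusive means differs from solvent-only control mean in just one of two runs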;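 further: an EC20 dose of acetylcholine follows compound addition during the same imaging run; raw fluorescence intensity difference in instrument units with no normalization to controls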
# M4 agonist ctr = rat M4 muscarinic agonism, M1 counter-screen | shares compounds with M1 agonist | CHO M4/Gqi5 cells, Fluo-4 calcium fluorescence, agonist mode; actives lie on both sides | fluorescence change (max-min) at 10 µM | hit rate 9% among 1,700;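 active means fluorescence change differing from the plate's solvent-only control wells at 99.7% confidence in both duplicates, whether higher or lower; inconclusive means differs from solvent controls in only one of two duplicates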
# Numbers without * were called inactive; ? = inconclusive; . = no result given.
SMILES,Htt clearance,M1 agonist,M1 antagonist,D1 allo mod,M1 ag confirm,M4 agonist ctr
C=CCN=C1SCC(=O)N1S(=O)(=O)c1ccc(C)cc1,.,3.54*,-0.196,0.00164,-14.9,-44.7
CCOC(=O)CSc1nnc([C@@H](NC(=O)OC(C)(C)C)C(C)C)o1,.,0.0258,-0.00432,-0.606,.,.
COCCNC(=O)c1c(NC(=O)c2nc(SC)ncc2Cl)sc2c1CCCC2,-80.4,.,.,.,.,.
COc1ccc(-c2noc(-c3ccccc3C(=O)NCc3ccco3)n2)cc1OC,.,4.66*,-0.235,-0.855,-15.5,-27.1
Cc1cc(C(=O)NNC(=S)NC(C)c2ccccc2)c2ccccc2n1 (configuration not stated),-14.4,.,.,.,.,.
O=C1N[C@@H](Cc2cnc[nH]2)C(=O)N2CCC[C@@H]12,.,-0.237,0.262,0.314,.,.
O=C(CN(CC1CCCO1)C(=O)CNS(=O)(=O)c1ccc(Cl)cc1)NCCc1ccccc1 (configuration not stated),47.9,.,.,.,.,.
Cc1cc(C)c2nc(N3CCN(C)CC3)c(C#N)cc2c1,-7.2,0.695,-0.0203,-0.637,.,.
CN1C(=O)c2oc3ccc(Br)cc3c(=O)c2C1c1ccncc1 (configuration not stated),.,0.00959,-0.0555,0.494,.,.
COc1ccc(-n2c(C)nc3c(cnn3-c3ccc(Cl)cc3)c2=O)cc1,.,4.14*,-0.695,-0.562,-9.64,-53.2
CCCC(=O)c1ccc(N2CCN(C(=O)c3ccccc3Br)CC2)c(F)c1,-10.6,3.08*,-3.24*,-2.42,?,-45.9
Cn1c(=O)cc(OCC(=O)N2CCC(N3CCCCC3)CC2)c2ccccc21,-30.6,0.297,-0.286,-0.246,.,.
CCc1ccc(-c2nc(CSCC(=O)N3CCN(c4ncccn4)CC3)c(C)o2)cc1,?,8.16*,-0.457,-3.47,-14.9,?
CC1=C(C(N)=O)C(c2cccc(O)c2)n2nc(CCCO)nc2N1 (configuration not stated),.,0.55,0.872,-0.151,.,.
CC(C)(C)C(=O)COC(=O)CNC(=O)c1ccc(Oc2ccccc2)cc1,-3.2,.,.,.,.,.
COCCOC(=O)C1=C(C)NC(=O)NC1c1ccc(OC(=O)c2ccco2)c(OC)c1 (configuration not stated),17.1,6.75*,-0.0858,.,-8.42,-18.2
COc1ccccc1NC(=O)C(C)NS(=O)(=O)c1ccccc1 (configuration not stated),-61.0,-0.369,.,0.291,.,.
Cn1c(Sc2nc3ccccc3n2C)nc2ccccc21,.,0.107,-0.00654,0.378,.,.
CN(Cc1cnn(C)c1)C(=O)C1CCCCC1C(=O)O (configuration not stated),-61.4,.,.,.,.,.
CC(=O)c1c(C)n(CC(=O)NCc2ccc3c(c2)OCO3)c2ccccc12,-39.0,3.37*,-0.489,-1.69,?,-36.5
O=C(Nc1ccc(Cl)cc1)NC1CCCC1Cc1ccco1 (configuration not stated),29.8,4.83*,-2.1*,-1.62,?,-38.1
Cc1nn(C)c(C)c1S(=O)(=O)N(CC(=O)N1CCc2ccccc2C1)c1ccc(C(C)C)cc1,-258.1,.,.,.,.,.
COc1ccc(OC)c(CCNC(=O)Cn2sc3nc(C)cc(C)c3c2=O)c1,.,7.98*,-0.487,-0.0458,?,-27.6
CCC(=O)c1cc(F)c(N2CCN(C(=O)Cc3ccccc3)CC2)cc1C,.,2.67*,-1.18*,-0.584,2.73,-25.5
COCCNC(=O)c1ccccc1NC(=O)c1ccc(OC)c(OC)c1,.,31.2*,0.679,2.07,-30.8*,-93.9*
SMILES,Htt clearance,M1 agonist,M1 antagonist,D1 allo mod,M1 ag confirm,M4 agonist ctr
COCCCNC(=O)CCCn1c(=O)[nH]c2ccccc2c1=O,0.5,1.96*,0.225,0.125,-19.7,-47.5
COc1ccc(NC(=O)C2CCCCN2N)cc1OC (configuration not stated),48.6,.,.,.,.,.
CNC(=O)c1cc2ccc(OC)cc2oc1=O,.,3.77*,-2.31*,-1.32,132*,92.8
O=C(Cc1cccs1)Nc1cccc(C(=O)Nc2ccco2)c1,-27.7,5.49*,-0.432,0.0579,-4.1,?
CC(=O)c1cccc(NC(=O)Cc2cccs2)c1,.,-0.684,0.629,-0.117,.,.
CCCC(=O)c1ccc(N2CCN(C(=O)c3ccccc3)CC2)c(F)c1,5.0,4.06*,-2.43,-0.15,0.123,-42.2
O=C(CCn1c(=O)[nH]c2ccccc2c1=O)Nc1ccccc1,29.1,11*,0.432,-0.276,-7.7,-30.9
COC(=O)C1=C(O)C(C(=O)OC)C(c2ccc(C)cc2)C(C#N)(C#N)C1c1ccc(C)cc1 (configuration not stated),-2.5,.,.,.,.,.
O=C(NCc1ccco1)c1cccc2ccccc12,-8.0,10.6*,0.839,-0.0524,-16.2,-41
COC(=O)c1ccc(/C(O)=C(\C#N)c2nc3ccccc3s2)cc1,7.0,2.66*,-2.39*,0.0157,28.1,-1.31
CCOC(=O)c1c(C)c(C(=O)Nc2ccc3c(c2)OCCO3)c(C)n1C,.,-1.75,-0.633,0.126,.,.
Cc1cccc(N(CC(=O)NC2CCCCC2)C(=O)c2c(C)noc2C)c1,-28.6,0.24,-0.0998,.,.,.
CCOC(=O)c1sc(NC(=O)CSc2nnc(-c3ccco3)n2CC)c(C(=O)OCC)c1C,-20.2,-0.507,-0.0655,0.0159,.,.
CC(C)(CSc1nncn1N)NS(=O)(=O)c1ccc(Cl)cc1,11.8,0.255,-0.0254,0.399,.,.
CCC(C)(C)n1nnnc1C(c1cc(OC)ccc1OC)N1CCC(C(N)=O)CC1 (configuration not stated),39.1,.,.,.,.,.
NS(=O)(=O)c1cc(C(=O)N2CCc3ccccc32)c(Cl)cc1Cl,-288.0,.,.,.,.,.
CCOC(=O)C1CCN(C(=O)c2cc3c(-c4ccc(OC)c(OC)c4)nn(C)c3s2)CC1,66.7,2.28*,-0.484,4.66,-22.6,-31.5
COCc1cc(CN2CCCC2)c(O)c2ncccc12,.,-1.24,-0.416,-1.25,.,.
COc1ccccc1NC(=O)c1ccccc1-c1nc(-c2ccccc2OC)no1,8.1,7.31*,-1.43,-2.72,-28.9*,-50.1
O=C(Nc1nnc(-c2ccco2)s1)C1CC1,33.3,-0.00656,-0.691,0.845,.,.
CCOC(=O)C1=C(C)Nc2ccc(C)cc2S1,1.0,.,.,.,.,.
Cc1ccc(NC(=O)C2CCN(S(=O)(=O)c3c(C)n[nH]c3C)CC2)nc1,40.1,0.306,0.366,-0.208,.,.
CCCn1nnnc1SCC(=O)Nc1nnc(CC)s1,65.0,2.64*,-0.0768,-0.00654,-18.3,?
COc1ccc(Cl)cc1NC(=O)CCN1CCN(c2ccccc2C)CC1,34.1,0.0693,0.18,0.452,.,.
COc1ccc(C(=O)Nc2ccccc2C(=O)NCc2ccco2)cc1OC,.,6.63*,-0.871,.,-2.89,-24.9

# Assay outcomes: PubChem BioAssay, several laboratories
